Hits are enriched below; roughly 6.7% of the tested compounds scored in any of these assays.
T cruzi growth-1 = inhibitors of T. cruzi proliferation | AID 624255 | T. cruzi beta-gal in NIH3T3, GalScreen luminescence, 90 h | inhibition, % at 8.34 µM | 77,000 compounds, 5.9% hits;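 active = mean inhibition above about 93%, with at least 55% of replicates each passing it, limit read from the data, passing the limit was not always enough; inconclusive = only one of those two conditions holds; inactive = neither condition holds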
C diff HTS = blocks growth of Clostridium difficile; Clostridium difficile clinical isolate growth, OD600, 24 h; stronger effect = lower value; growth activity, negative = inhibition, % at 16 µg/mL (by protocol); 86,000 compounds, 0.25% hits;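 active = mean growth activity at or below -80% and every replicate also at or below -80%; inconclusive = mean at or below -80% but some replicate above -80%; inactive = mean growth activity above -80%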
Pf Dd2 growth = inhibitors of Plasmodium falciparum Dd2 growth. AID 1159554. activity change, % at 10 µM. 94,000 compounds, 2.3% hits. P. falciparum Dd2 growth, SYBR Green, 72 h; stronger effect = lower value; in the data active = activity change below about -80%; inconclusive = no clear call, values can overlap the other calls
T cruzi growth-2 = blocks T. cruzi growth in NIH3T3 host cells | shares compounds with T cruzi growth-1 | T. cruzi beta-gal in NIH3T3, GalScreen luminescence, 90 h | inhibition, % at 8.35 µM | 5,600 compounds, 72% hits;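 active = mean replicate inhibition above about 95% and at least 55% of replicates individually reaching it, limit read from the data; inconclusive = only one of the two criteria is met; inactive = neither criterion is met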
T cruzi growth-3 = Trypanosoma cruzi proliferation inhibition; shares compounds with T cruzi growth-1; T. cruzi beta-gal in NIH3T3, GalScreen luminescence, 90 h; inhibition, % at 2.09 µM; 5,600 compounds, 21% hits; AID 651740;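 active = mean inhibition above about 95%, with at least 55% of replicates also reaching it, limit read from the data; inconclusive = meets just one of the two conditions; inactive = meets neither condition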
3T3 cytotox = kills mouse NIH/3T3 fibroblasts; shares compounds with T cruzi growth-1; NIH/3T3 viability, CellTiter-Glo ATP luminescence, 90 h; cytotoxicity (signal decrease), % at 8.35 µM; 5,600 compounds, 14% hits; AID 651742;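 active = mean signal decrease across replicates above about 35% based on untreated-well scatter, with enough replicates individually passing, limit read from the data; inconclusive = no rule stated though some were filed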
3T3 cytotox 2 = kills mouse NIH/3T3 fibroblasts. inhibition, % at 24.9 µM. AID 651744. NIH/3T3 viability, CellTiter-Glo ATP luminescence, 90 h. 5,600 compounds, 56% hits. shares compounds with T cruzi growth-1;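 active = mean loss of cell viability signal at or above a set limit, and enough replicates individually reaching it; inconclusive = meets only the mean limit or only the replicate share; inactive = meets neither condition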
Of the large screens only hits and unclear results are named; the others gave an inactive call (follow-up assays come after a bar, where shown).

Cc1ccc(-c2ccc3c(c2)O[C@@H](CN(C)C(=O)C2CC2)[C@@H](C)CN([C@H](C)CO)S3(=O)=O)cc1	none (no result: C diff HTS)
CNC[C@@H]1OCCCC[C@@H](C)Oc2ccc(NC(=O)c3ccccc3)cc2C(=O)N([C@H](C)CO)C[C@@H]1C	none
Cc1cccc(S(=O)(=O)N2C[C@@H](O)COC[C@H]3O[C@@H](CC(=O)Nc4ccc(-c5ccccc5)cc4)CC[C@@H]32)c1	T cruzi growth-1 113 | T cruzi growth-2 100 | T cruzi growth-3 inactive | 3T3 cytotox inactive | 3T3 cytotox 2 78
Cc1noc(C)c1S(=O)(=O)Nc1cccc2c1O[C@@H](CN(C)Cc1ccc(C(=O)Nc3ccccc3N)cc1)[C@@H](C)CN([C@H](C)CO)C2=O	none (no result: T cruzi growth-1)
Cc1ccc(S(=O)(=O)N(C)C[C@@H]2OCCCC[C@H](C)Oc3ccc(NS(=O)(=O)c4ccc(F)cc4)cc3C(=O)N([C@H](C)CO)C[C@@H]2C)cc1	T cruzi growth-1 108 | T cruzi growth-2 97 | T cruzi growth-3 inactive | 3T3 cytotox inactive | 3T3 cytotox 2 inactive
C[C@@H]1CN([C@@H](C)CO)C(=O)CCCn2cc(nn2)CO[C@@H]1CN(C)C(=O)Nc1cccc(C(F)(F)F)c1	T cruzi growth-1 152 | T cruzi growth-2 inactive | T cruzi growth-3 inactive | 3T3 cytotox inactive | 3T3 cytotox 2 inactive
C[C@@H]1CN([C@@H](C)CO)S(=O)(=O)c2ccc(C3=CCCCC3)cc2O[C@H]1CN(C)C(=O)C1CCC1	none
C/C=C/c1ccc([C@H]2[C@@H](CO)N(C(=O)Nc3ccccc3F)[C@H]2C#N)cc1	T cruzi growth-1 105.3 | T cruzi growth-2 inactive | T cruzi growth-3 inactive | 3T3 cytotox inactive | 3T3 cytotox 2 48.1
C[C@H]1CN([C@@H](C)CO)S(=O)(=O)c2ccc(C#Cc3ccc(F)cc3)cc2O[C@H]1CN(C)C(=O)c1ccccn1	T cruzi growth-1 inconclusive | T cruzi growth-2 108 | T cruzi growth-3 inactive | 3T3 cytotox inactive | 3T3 cytotox 2 inactive
CO[C@H](CN(C)C(=O)c1ccc2c(c1)OCO2)[C@H](C)CN([C@H](C)CO)S(=O)(=O)c1ccccc1	none (no result: C diff HTS)
CNC[C@@H]1OCCCC[C@@H](C)Oc2ccc(NC(=O)NC3CCCCC3)cc2C(=O)N([C@H](C)CO)C[C@H]1C	none (no result: Pf Dd2 growth)
COc1ccc(S(=O)(=O)Nc2ccc3c(c2)C(=O)N([C@@H](C)CO)C[C@H](C)[C@H](CN(C)S(=O)(=O)c2ccc(Cl)cc2)OCCCC[C@H](C)O3)cc1	T cruzi growth-1 inconclusive | T cruzi growth-2 108 | T cruzi growth-3 inactive | 3T3 cytotox inactive | 3T3 cytotox 2 inactive
Cc1ccc(S(=O)(=O)N(C)C[C@@H]2Oc3cc(C#CC4CCCC4)ccc3S(=O)(=O)N([C@H](C)CO)C[C@H]2C)cc1	T cruzi growth-1 127.7 | T cruzi growth-2 103.3 | T cruzi growth-3 inconclusive | 3T3 cytotox 73.9 | 3T3 cytotox 2 66.4
C[C@@H]1CN([C@H](C)CO)C(=O)c2cc(NC(=O)Nc3ccccc3)ccc2O[C@@H](C)CCCCO[C@H]1CN(C)S(=O)(=O)c1ccccc1	none (no result: C diff HTS)
Cc1noc(C)c1NC(=O)N(C)C[C@@H]1OCCCC[C@@H](C)Oc2ccc(NS(=O)(=O)c3ccc(F)cc3)cc2C(=O)N([C@H](C)CO)C[C@@H]1C	none
COc1ccc(NC(=O)N2CCCCN3[C@H](CO)[C@H](c4ccc(C5=CCCCC5)cc4)[C@@H]3C2)cc1	T cruzi growth-1 114 | T cruzi growth-2 110 | T cruzi growth-3 inactive | 3T3 cytotox inactive | 3T3 cytotox 2 81
COc1ccc(S(=O)(=O)N2CC[C@H]3[C@H](CO)Nc4ccc(C#Cc5ccccc5OC)cc4[C@H]32)cc1	none (no result: T cruzi growth-1)
C[C@@H]1CN([C@@H](C)CO)C(=O)c2cccc(NC(=O)c3cnccn3)c2O[C@@H]1CN(C)Cc1ccc2c(c1)OCO2	T cruzi growth-1 96.8 | T cruzi growth-2 inactive | T cruzi growth-3 inactive | 3T3 cytotox inactive | 3T3 cytotox 2 50.5
Cc1cccc(S(=O)(=O)N2C[C@@H]3[C@H](c4ccccc42)[C@@H](CO)N3CC2CCCC2)c1	none
O=C(Nc1ccccc1)N1CCCCN2[C@@H](CO)[C@H](c3ccc(C#Cc4ccccn4)cc3)[C@@H]2C1	none
OC[C@@H]1[C@H](c2ccc(-c3ccc(F)cc3)cc2)[C@@H]2CN(Cc3ccncc3)CCCCN12	T cruzi growth-1 97.8 | T cruzi growth-2 105.5 | T cruzi growth-3 inactive | 3T3 cytotox 36.9 | 3T3 cytotox 2 103.5
C[C@H](O)C#Cc1ccc2c(c1)O[C@@H](CN(C)C(=O)c1ccncc1)[C@H](C)CN([C@H](C)CO)S2(=O)=O	none
C[C@@H]1CN([C@@H](C)CO)C(=O)c2cc(NC(=O)Nc3ccc(C(F)(F)F)cc3)ccc2O[C@@H](C)CCCCO[C@H]1CN(C)Cc1ccncc1	none
CCS(=O)(=O)N1CCC2(CC1)CN(S(=O)(=O)c1cccc(OC)c1)[C@@H](CO)c1[nH]c3cc(OC)ccc3c12	Pf Dd2 growth inconclusive (no result: T cruzi growth-1)
CCCNC(=O)[C@H]1[C@H](CO)[C@H]2Cn3c(cccc3=O)[C@@H]1N2CCC(F)(F)F	none (no result: Pf Dd2 growth)
C[C@H]1CN([C@@H](C)CO)S(=O)(=O)c2ccc(C#Cc3cccc(F)c3)cc2O[C@H]1CN(C)S(=O)(=O)c1cn(C)cn1	T cruzi growth-1 96 | T cruzi growth-2 97 | T cruzi growth-3 inactive | 3T3 cytotox inactive | 3T3 cytotox 2 29
C[C@@H]1CN([C@H](C)CO)C(=O)c2cc(NS(=O)(=O)c3ccc(Cl)cc3)ccc2O[C@@H](C)CCCCO[C@H]1CN(C)Cc1ccc(C(F)(F)F)cc1	none
C[C@H](CO)N1C[C@H](C)[C@@H](CN(C)C(=O)C2CC2)Oc2cc(C#Cc3ccncc3)ccc2S1(=O)=O	T cruzi growth-1 123.4 (no result: C diff HTS) | T cruzi growth-2 inactive | T cruzi growth-3 inactive | 3T3 cytotox inactive | 3T3 cytotox 2 61.6
C[C@@H]1CN([C@H](C)CO)S(=O)(=O)c2ccc(-c3ccccc3F)cc2O[C@@H]1CN(C)Cc1ccncc1	T cruzi growth-1 109.9 | T cruzi growth-2 100.6 | T cruzi growth-3 inactive | 3T3 cytotox 35.4 | 3T3 cytotox 2 77.1
C[C@@H]1CCCCO[C@@H](CN(C)Cc2ccc(C(F)(F)F)cc2)[C@@H](C)CN([C@H](C)CO)C(=O)c2cc(NC(=O)CCC(F)(F)F)ccc2O1	none
CN(C)C(=O)C[C@@H]1CC[C@@H]2[C@H](COC[C@H](O)CN2CC2CCCCC2)O1	none
CCC(=O)N(C)C[C@@H]1Oc2cc(C#CCC(C)C)ccc2S(=O)(=O)N([C@@H](C)CO)C[C@H]1C	none
OC[C@H]1[C@H](c2ccc(C#Cc3ccccc3)cc2)[C@@H]2CN(Cc3cncnc3)CCCCN12	T cruzi growth-1 104.1 | T cruzi growth-2 107.1 | T cruzi growth-3 inactive | 3T3 cytotox 44.5 | 3T3 cytotox 2 104.7
O=C(C[C@@H]1CC[C@H]2[C@@H](COC[C@H](O)CN2Cc2cccc(F)c2)O1)NCC1CCCCC1	none

Screens (PubChem)
